Compound activity from PubChem BioAssay.
MITF act: activators of MITF-driven TRPM1 promoter activity in SK-MEL-5 cells; SK-MEL-5 TRPM1-promoter luciferase, 24 h; % of positive control, neutral wells = 0; activation, % at 12.5 µM; 300,000 tested, 0.75% active; AID 588334;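 active = mean activation of at least 80% with every replicate also reaching 80%; inconclusive = mean reaches 80% but some replicate falls short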;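 note: 0% = neutral control wells and 100% = parthenolide positive control wells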
esBAF inh: SWI/SNF esBAF complex inhibition | mouse ES cells, Bmi1-luciferase knock-in reporter, 24 h; 100% = twice the neutral-well signal | 350,000 tested, 2% active | AID 602393 | reporter increase, % at 12.5 µM; in the data active = activation above about 40%; inconclusive = no clear call, values can overlap the other calls;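 note: 0% = median of the plate's neutral control wells and 100% = double that signal; a rise in the Bmi1 reporter signal indicates esBAF inhibition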
GAA850 FXN act: increases GAA850 frataxin promoter reporter activity; HEK293 lucGAA850 FXN promoter luciferase reporter, 24 h; percent of 10 µM SAHA response; 360,000 tested, 0.56% active; AID 540364; activation, % at 6 µM;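 active = activation above the average of all compounds screened plus 3 SD, cutoff fixed separately per campaign, cut at about 7.5% in these data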;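 note: 0% = DMSO wells and 100% = 10 µM SAHA wells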
Wnt bcat act: Wnt/beta-catenin pathway activation; 300,000 tested, 1.2% active; Wnt/beta-catenin reporter cell assay, activator, plate reader; activation, % at 9.35 µM; in the data active = activation above about 30%, passing the limit was not always enough; inconclusive = no clear call, values can overlap the other calls;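 note: 0% = neutral control wells and 100% = positive control wells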
Active calls of the source: *. Shown are actives, neighbours in structure and some others; about 2.8% of the full set was active somewhere.

Screening CCOC(=O)C(C)On1c(-c2ccc(Cl)cc2)nc2ccc([N+](=O)[O-])cc21 (configuration not stated) returned MITF act 58.4 and GAA850 FXN act 0.1.
`O=S(=O)(c1ccc(F)cc1)N1CCCCN2[C@H](C1)[C@@H](c1ccc(-c3cncnc3)cc1)[C@@H]2CO` gave esBAF inh 1.2.
COc1ccccc1C(=O)Nc1nnc(-c2ccccc2)s1 was read as esBAF inh 46.9*, GAA850 FXN act 5.0 and Wnt bcat act 8.4.
For C[C@H](C(=O)N(C)C[C@@H]1OCc2ccccc2-c2ccccc2C(=O)N([C@@H](C)CO)C[C@H]1C)c1ccccc1 the results were esBAF inh -2.7.
For COc1ccc(NC(=O)N(C)C[C@H]2Oc3ccc(N(C)C)cc3C(=O)N([C@@H](C)CO)C[C@@H]2C)cc1 the results were esBAF inh -5.2.
Screening N=C1/C(=C/c2ccc(OCc3ccccc3F)cc2)C(=O)N=C2SC(CC(=O)N3CCOCC3)=NN12 returned MITF act 38.0, esBAF inh 15.5, GAA850 FXN act 0.4 and Wnt bcat act 9.6.
For CCNC(=O)C[C@@H]1CC[C@H]2[C@@H](COC[C@@H](O)CN2C(=O)CC)O1 the results were esBAF inh 4.0.
Screening O=C(Cc1ccc(Cl)c(Cl)c1)OCC(=O)c1ccc[nH]1 returned MITF act 6.0, esBAF inh -5.3 and GAA850 FXN act -1.6.
For Cc1ccc(-c2noc(CN3CCCCC3)n2)cc1 the results were esBAF inh 34.4 and GAA850 FXN act 3.3.
Screening COC(=O)c1ccc(N=NN2CCOCC2)cc1 returned MITF act 35.2, GAA850 FXN act 6.4 and Wnt bcat act 26.7.
`c1ccc(Nc2ccccn2)cc1` gave esBAF inh 1.6, GAA850 FXN act 1.4 and Wnt bcat act 0.7.
`O=C(Nc1ccc(F)cc1)c1cc(-c2ccccc2)no1` gave MITF act 24.3, GAA850 FXN act -0.9 and Wnt bcat act 35.3*.
Screening O=c1c2ccccc2nnn1COc1cccc(Cl)c1 returned MITF act 43.9, esBAF inh 59.5*, GAA850 FXN act 2.3 and Wnt bcat act 7.3.
`Cc1ccccc1NC(=O)CSc1nnc(-c2ccccn2)o1` gave MITF act 36.6, esBAF inh 6.0, GAA850 FXN act 1.0 and Wnt bcat act 8.2.
For COc1ccc(/C(N)=N/OC(=O)c2cccs2)cc1OC the results were MITF act 84.4*, GAA850 FXN act 5.2 and Wnt bcat act 7.8.
COc1ccc(Nc2oc(-c3ccccc3)nc2C#N)cc1 was read as MITF act 61.3, esBAF inh 47.1*, GAA850 FXN act 5.0 and Wnt bcat act 23.5.
O=C(Nc1nnc(SCc2ccc(Cl)cc2)s1)C1CC(=O)N(Cc2ccccc2)C1 (configuration not stated) was read as MITF act 3.8, esBAF inh -13.6, GAA850 FXN act 1.0 and Wnt bcat act 34.0*.
O=C(CCCc1ccccc1)Nc1ccccc1[N+](=O)[O-] was read as MITF act 43.5, esBAF inh 52.6*, GAA850 FXN act 2.9 and Wnt bcat act 2.0.
`COc1ccc(CC(=O)O/N=C(\N)c2ccccn2)cc1OC` gave MITF act 4.1, esBAF inh 6.2, GAA850 FXN act 5.1 and Wnt bcat act 5.4.
Cc1noc(C(=O)Nc2ccc3c(c2)OCO3)c1Cl was read as MITF act 54.7, esBAF inh 51.0*, GAA850 FXN act 2.4 and Wnt bcat act 12.3.
For Cc1noc(C)c1S(=O)(=O)N(C)C[C@@H]1Oc2ccc(NS(=O)(=O)c3ccccc3)cc2C(=O)N([C@H](C)CO)C[C@@H]1C the results were esBAF inh -0.4.
Screening CCc1nc(C)cn1S(=O)(=O)c1ccc(Br)cc1 returned MITF act -4.7, esBAF inh -3.2, GAA850 FXN act -0.3 and Wnt bcat act 50.6*.
CC(C)NC(=O)N(C)C[C@@H]1Oc2c(NS(=O)(=O)c3ccc(Cl)cc3)cccc2C(=O)N([C@H](C)CO)C[C@H]1C was read as esBAF inh -5.2.
`C[C@H]1CN([C@@H](C)CO)C(=O)c2cc(NC(=O)CCN3CCOCC3)ccc2O[C@H]1CN(C)C(=O)NC1CCCCC1` gave esBAF inh -1.0.
